The campaign covered roughly 5,500 compounds. About 2,000 (36%) were called active. Another 18% or so got no clear call; they are omitted. Rule as the data show it: active = normalized growth mostly below about 0.91 (no sharp cut-off); inconclusive = no clear call, values can overlap the other calls; inactive = mostly above about 0.92. The list shows a part of the results.
Assay: chemical genetic growth profiling, strain panel (AID 1159580);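 also: tested at 20 µM; growth read once vehicle control cultures reached saturation at 30 °C; 1 = growth at the plate median or of vehicle wells; lower values mean less growth of the strain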
Conditions: growth OD

Measured: normalized growth

CNC(Cc1c[nH]c2ccccc12)C(=O)O (centres undefined)
inactive: S. cerevisiae deletion strains, locus YJR066W, strain TOR1, active compounds read low 0.932 | S. cerevisiae deletion strains, locus YKL009W, strain mrt4, active compounds read low 0.99 | S. cerevisiae deletion strains, locus YKL068W, active compounds read low 0.992 | S. cerevisiae deletion strains, locus YKL085W, strain MDH1 (second series), active compounds read low 0.983 | S. cerevisiae deletion strains, locus YKL085W, strain MDH1, active compounds read low 0.983 | S. cerevisiae deletion strains, locus YKL160W, strain elf1, active compounds read low 0.973 | S. cerevisiae deletion strains, locus YKR001C, strain vps1, active compounds read low 1 | S. cerevisiae deletion strains, locus YKR026C, strain gcn3, active compounds read low 0.975 | S. cerevisiae deletion strains, locus YKR091W, strain srl3, active compounds read low 0.976 | S. cerevisiae deletion strains, locus YLL001W, strain dnm1, active compounds read low 0.972 | S. cerevisiae deletion strains, locus YLL026W, active compounds read low 0.974 | S. cerevisiae deletion strains, locus YLL041C, strain sdh2, active compounds read low 0.981 | S. cerevisiae deletion strains, locus YLR027C, strain aat2, active compounds read low 0.965 | S. cerevisiae deletion strains, locus YLR039C, strain RIC1, active compounds read low 1.03 | S. cerevisiae deletion strains, locus YLR058C, strain SHM2, active compounds read low 0.989 | S. cerevisiae deletion strains, locus YLR102C, strain apc9, active compounds read low 0.995 | S. cerevisiae deletion strains, locus YLR113W, strain HOG1, active compounds read low 1.07 | S. cerevisiae deletion strains, locus YLR221C, strain rsa3, active compounds read low 1.01 | S. cerevisiae deletion strains, locus YLR258W, strain gsy2, active compounds read low 0.99 | S. cerevisiae deletion strains, locus YLR262C, strain YPT6 (second series), active compounds read low 1.01 | S. cerevisiae deletion strains, locus YLR262C, strain YPT6, active compounds read low 1.01 | S. cerevisiae deletion strains, locus YLR268W, strain sec22, active compounds read low 1.03 | S. cerevisiae deletion strains, locus YLR320W, strain mms22, active compounds read low 1.02 | S. cerevisiae deletion strains, locus YLR330W, strain CHS5, active compounds read low 0.987 | S. cerevisiae deletion strains, locus YLR342W, strain FKS1 (second series), active compounds read low 0.957 | S. cerevisiae deletion strains, locus YLR342W, strain FKS1, active compounds read low 0.989 | S. cerevisiae deletion strains, locus YLR357W, strain rsc2, active compounds read low 0.951 | S. cerevisiae deletion strains, locus YLR370C, strain arc18, active compounds read low 0.987 | S. cerevisiae deletion strains, locus YLR371W, strain rom2, active compounds read low 0.969 | S. cerevisiae deletion strains, locus YLR384C, strain iki3, active compounds read low 1.01 | S. cerevisiae deletion strains, locus YLR418C, strain cdc73, active compounds read low 0.983 | S. cerevisiae deletion strains, locus YML016C, strain PPZ1, active compounds read low 0.984 | S. cerevisiae deletion strains, locus YML032C, strain rad52, active compounds read low 0.963 | S. cerevisiae deletion strains, locus YML120C, strain ndi1, active compounds read low 0.983 | S. cerevisiae deletion strains, locus YML124C, strain tub3, active compounds read low 0.994 | S. cerevisiae deletion strains, locus YMR058W, strain fet3, active compounds read low 0.981 | S. cerevisiae deletion strains, locus YMR078C, strain ctf18, active compounds read low 0.984 | S. cerevisiae deletion strains, locus YMR125W, strain sto1, active compounds read low 0.973 | S. cerevisiae deletion strains, locus YMR129W, active compounds read low 0.988 | S. cerevisiae deletion strains, locus YMR205C, strain PFK2, active compounds read low 0.965 | S. cerevisiae deletion strains, locus YMR223W, strain ubp8, active compounds read low 0.972 | S. cerevisiae deletion strains, locus YMR231W, strain pep5, active compounds read low 0.976 | S. cerevisiae deletion strains, locus YMR263W, strain SAP30, active compounds read low 0.982 | S. cerevisiae deletion strains, locus YMR307W, strain GAS1, active compounds read low 0.902 | S. cerevisiae deletion strains, locus YNL067W, strain RPL9B, active compounds read low 0.988 | S. cerevisiae deletion strains, locus YNL071W, strain lat1, active compounds read low 0.989 | S. cerevisiae deletion strains, locus YNL128W, strain TEP1, active compounds read low 0.983 | S. cerevisiae deletion strains, locus YNL153C, strain GIM3, active compounds read low 0.976 | S. cerevisiae deletion strains, locus YNL183C, strain NPR1, active compounds read low 0.993 | S. cerevisiae deletion strains, locus YNL209W, strain ssb2, active compounds read low 0.982 | S. cerevisiae deletion strains, locus YNL233W, strain BNI4, active compounds read low 1 | S. cerevisiae deletion strains, locus YNL248C, strain rpa49, active compounds read low 0.962 | S. cerevisiae deletion strains, locus YNL250W, strain rad50, active compounds read low 0.961 | S. cerevisiae deletion strains, locus YNL271C, strain bni1, active compounds read low 0.994 | S. cerevisiae deletion strains, locus YNL298W, strain CLA4, active compounds read low 0.987 | S. cerevisiae deletion strains, locus YNL307C, strain MCK1, active compounds read low 0.988 | S. cerevisiae deletion strains, locus YNL322C, strain KRE1 (second series), active compounds read low 0.986 | S. cerevisiae deletion strains, locus YNL322C, strain KRE1, active compounds read low 0.985 | S. cerevisiae deletion strains, locus YNR049C, strain mso1, active compounds read low 0.978 | S. cerevisiae deletion strains, locus YNR052C, strain pop2, active compounds read low 0.983 | S. cerevisiae deletion strains, locus YOL012C, strain htz1 1.5 | S. cerevisiae deletion strains, locus YOL147C, strain pex11, active compounds read low 1.01 | S. cerevisiae deletion strains, locus YOR001W, strain rrp6, active compounds read low 0.975 | S. cerevisiae deletion strains, locus YOR061W, strain CKA2, active compounds read low 0.961 | S. cerevisiae deletion strains, locus YOR069W, strain VPS5, active compounds read low 0.999 | S. cerevisiae deletion strains, locus YOR070C, strain gyp1, active compounds read low 1 | S. cerevisiae deletion strains, locus YOR080W, strain dia2, active compounds read low 0.99 | S. cerevisiae deletion strains, locus YOR083W, strain WHI5, active compounds read low 0.975 | S. cerevisiae deletion strains, locus YOR106W, strain vam3, active compounds read low 0.96 | S. cerevisiae deletion strains, locus YOR136W, strain idh2, active compounds read low 0.991 | S. cerevisiae deletion strains, locus YOR144C, strain elg1, active compounds read low 0.988 | S. cerevisiae deletion strains, locus YOR184W, strain ser1, active compounds read low 0.985 | S. cerevisiae deletion strains, locus YOR231W, strain MKK1, active compounds read low 1 | S. cerevisiae deletion strains, locus YOR265W, strain rbl2, active compounds read low 0.974 | S. cerevisiae deletion strains, locus YOR270C, strain vph1, active compounds read low 0.972 | S. cerevisiae deletion strains, locus YOR290C, strain snf2, active compounds read low 0.934 | S. cerevisiae deletion strains, locus YOR316C, strain cot1, active compounds read low 0.991 | S. cerevisiae deletion strains, locus YPL051W, strain arl3, active compounds read low 0.99 | S. cerevisiae deletion strains, locus YPL055C, strain LGE1, active compounds read low 0.953 | S. cerevisiae deletion strains, locus YPL078C, strain atp4, active compounds read low 0.959 | S. cerevisiae deletion strains, locus YPL106C, strain sse1, active compounds read low 0.985 | S. cerevisiae deletion strains, locus YPL240C, strain hsp82, active compounds read low 0.989 | S. cerevisiae deletion strains, locus YPL256C, strain CLN2, active compounds read low 0.978 | S. cerevisiae deletion strains, locus YPR119W, strain clb2, active compounds read low 0.997 | S. cerevisiae deletion strains, locus YPR141C, strain kar3, active compounds read low 0.986 | S. cerevisiae deletion strains, locus YPR163C, strain tif3, active compounds read low 0.993 | S. cerevisiae deletion strains, locus YPR167C, strain met16, active compounds read low 0.992 | S. cerevisiae deletion strains, strain wtn01, active compounds read low 1.02 | S. cerevisiae strains, strain wild type, active compounds read low 1
